Experimental findings from PubChem BioAssay (NCI) are described below.

The panel holds about 83,000 compounds, 20% with a hit somewhere; the sample as a whole holds those more often.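 Results are percent growth after 48 hours of single-concentration exposure. 100 means growth as in untreated cells, lower positive values show inhibition; negative values down to -100 show cell death.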 Unmarked numbers belong to inactive results. Calls of active or inactive are those of the source.

The subject of the assay is UO-31 renal. The assay is described as follows: NCI-60 one-dose screen, 48 h (100 = growth as untreated, 0 = no growth, -100 = all killed). The conditions noted are these: 10 µM unless noted. The method, then:
Growth inhibition of the UO-31 human tumor cell line is measured as a screen for anti-cancer activity. Cells are grown in 96 well plates and exposed to the test compound for 48 hours. Compounds are tested at a single concentration, which is 10^-5 M for most compounds. The reported endpoint is percent growth (GI% or GIPRCNT), where numbers from 0 - 100% represent growth inhibition, and numbers from -100% - 0 represent cell death. For example, a value of 40 represents 60% growth inhibition. A value of 0 means no net growth occurred over the course of the experiment. A value of -40 indicates 40% of cells at the beginning of the experiment died by the end of the experiment. A value of -100 means all cells are dead at the end of the experiment.
NCI-60 Human Tumor Cell Lines Screen was performed using the standard one-dose NCI protocol, which is described in more detail at https://dtp.cancer.gov/discovery_development/nci-60/default.htm.
Compounds with GIPRCNT values below 10 were considered active. Activity score was based on GIPRCNT using the following formula: […]
Score is 0 for GIPRCNT values of 100 or above, 50 for GIPRCNT values of 0, and 100 for GIPRCNT values of -100.
Regarding `C=C(C)[C@@H]1C/C=C(/C=O)CC[C@@H]2O[C@@]2(C)CC/C=C(\C)CC1`, the growth is 122%.

For `CCN(CC)CCCCNc1c2ccccc2[n+](C)c2c1[nH]c1ccccc12`, the growth is 22.2%.

As to `CN(C)c1nc(-c2ccco2)n2nc(-c3ccco3)cc2n1`, the growth is 40.5%.

As for `Cc1c(C(N)=O)sc2c1c(=O)n(Cc1ccccc1)c1nnc(S(=O)(=O)CC(=O)Nc3ccc(Cl)cc3)n21`, the growth was 87%.

`O=C(/C=C/c1ccccc1Cl)c1ccc(O)cc1`: the growth was 43.6%.

`Cn1cc(-c2csc(-c3cn(C)c4ncccc34)n2)c2cccnc21`: the growth was 91.9%.

As to `Clc1ccc2c(Nc3ccc4oc(NCCN5CCCC5)nc4c3)ccnc2c1`, the growth is 66.2%.

On to `COc1cc2c(c(OC)c1OC)CCc1cnoc1-2`, for which the growth is 94.5%.

Regarding `O=C1CN(CO)C(=O)CN1CO`, the growth is 87.7%.

For `CCOc1cc(-c2ccc[nH]2)[nH]c1/C=C1\N=C(C)C(C(=O)OC)=C1C`, the growth was -79.9% (active).

As to `CCCCCCCCCCC[C@@H](C[C@H]1OC(=O)[C@H]1CCCCCC)OC(=O)[C@@H](CC(C)C)NC=O`, the growth was 19%.

For `COc1ccc(/C=C(\C#N)c2ccccc2)cc1`, the growth was 85.6%.

As to `Cc1nn(-c2ccc(Br)cc2)c2nc3c(nc12)C(=O)C(=O)c1ccccc1-3`, the growth is 63.7%.

On to `COc1ccc(-c2csc(NC(=O)c3cc(OC)c(OC)c(OC)c3)n2)cc1`, for which the growth was 89.3%.

As to `CCCCOc1ccc(C(C)(C)c2ccc(OCCCC)cc2)cc1`, the growth was 80.5%.

As to `Cc1ccc2c(c1)O/C(=C\c1ccc([N+](=O)[O-])o1)C2=O`, the growth was -21.6% (active).

Turning to `CC(=O)Nc1ccc2c(c1)Cc1c(F)c(F)c(F)c(F)c1-2`, the growth was 58.1%.

For the molecule `Clc1ccccc1[C@@H]1C[C@@H]2Cc3cc(Br)c4ccccc4c3N1O2`, the growth was 40.3%.

Turning to `COc1ccc2[nH]cc(/C=C3/C(=O)Nc4ccc(Cl)cc43)c2c1`, the growth was 65.7%.

Regarding `c1csc([C@@H]2C[C@@H]3Cc4ccc5ccccc5c4N2O3)c1`, the growth is 70.2%.

Turning to `COc1ccc2c(c1)nc(N)c1c3ccccc3cn21`, the growth is 59%.

As for `CCOC(=O)c1c(C)c(C(=O)OCC)n(C)c1C`, the growth was 81.2%.

For the molecule `COc1cccc(/C=C2\COc3ccc(O)c(O)c3C2=O)c1OC`, the growth is -94.7% (active).

With `CCCCCCC(C)(O)c1ccccc1` (stereo not given), the growth is 80.3%.

In the case of `COc1cc(OC)c2cc(C(=O)O)c(=O)oc2c1`, the growth is 80.7%.

As for `c1cnc2ccc3ncccc3c2c1`, the growth is 76.8%.

On to `Cc1scc2c1N(C(=O)CN1CCN(C)CC1)c1ccccc1NC2=O`, for which the growth was 85.9%.

For `C=CCCCCCCCCC(=O)[O][Sn]([CH2]CCC)([CH2]CCC)[CH2]CCC`, the growth is -88.7% (active).

Take `COc1cc(/C=C2\CCC/C(=C\c3ccc(OCC4CO4)c(OC)c3)C2=O)ccc1OCC1CO1` (stereo not given): the growth is 47.6%.

For `CCOC(=O)/C(=C/c1ccccc1)C(=O)c1ccccc1`, the growth is 53.1%.

`Cn1cnc([N+](=O)[O-])c1S(=O)(=O)Oc1ccc(Cl)cc1`: the growth was -82% (active).

Regarding `c1cnc2n[nH]c(Nc3ncnc4c3sc3ncccc34)c2c1`, the growth was 98.5%.

Take `COc1ccc(C(=O)/C=C/c2c(Cl)nc3c(c(C)nn3-c3ccccc3)c2-c2ccc(Br)cc2)cc1`: the growth is 88.1%.

Turning to `CCOC(=O)/C=C(/C)Sc1cc(O)c2ccccc2c1O`, the growth is -5.64% (active).

Take `CSC1=Nc2c(c(C)c(-c3ccccc3)n2CCCN2CCCCC2)C2=NC(=O)C[C@H](C)N12`: the growth was 56.6%.

Consider `COc1ccc2nc(NC(=O)c3cc(-c4ccc(F)cc4)n4nc(-c5ccccc5)cc4n3)sc2c1`, for which the growth was 73.6%.

Consider `O=C(N1CCC(CN=c2cc3n(-c4ccc(Cl)cc4)c4ccccc4nc-3cc2Nc2ccc(Cl)cc2)CC1)N1CC1`, for which the growth is -96.3% (active).

In the case of `O=C1NCN(c2ccccc2)C12CCN(CCCC(c1ccc(F)cc1)c1ccc(F)cc1)CC2`, the growth was 26.1%.

On to `O=C(/C(=C/c1ccc([N+](=O)[O-])cc1)c1ccccc1)c1ccccc1`, for which the growth is 43.1%.

On to `OCc1nnn(-c2ccccc2)c1CO`, for which the growth is 89.4%.
